# Screening data (PubChem BioAssay)
# In the library only some 0.64% were active in any assay of this set; here they are far more common.
# IL2 activator – activates IL-2 in a cell-based reporter assay; 360,000 compounds, 0.065% hits; activation, % (series mostly up to about 46 µM); IL-2 activation reporter assay, cell-based qHTS; stimulated with anti-CD3/CD4/CD28 beads; in transgenic mouse T cells; AID 652025; in the data active = activation above about 50%; inconclusive = mostly about 30% to 49%; note: 0% is about no effect
#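 Using fluorescent plate cytometry, EGFP and DsRed are detected in transgenic mouse T cells stimulated 18 h at 37 degrees C with antibody-coated beads after 60 min compound pretreatment.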
# EPAC2 antagonist – blocks human EPAC2 exchange factor | Potency, µM (highest dose often 114 µM), without a hit: at the top dose activity, negative = inhibition, most hits filed as inhibitors | EPAC2 GEF exchange of Rap1B-BODIPY-GDP, fluorescence | 360,000 compounds, 0.18% hits; note: potency is the fitted concentration of half-maximal effect; % is set by controls: 0 for no effect and ±100 for the full control effect; nearly all actives have a fitted effect of over 45% in size
# EPAC1 ag – agonists of human EPAC1. O95398. EPAC1 agonist qHTS, biochemical assay; response scale: 100% = response to 6.5 mM cAMP. Potency, µM (top dose mostly 154 µM), inactives show at the top dose activation, actives largely listed as activators. 360,000 compounds, 0.073% hits. AID 720707; note: potency is the fitted concentration of half-maximal effect; nearly all actives have a fitted effect of over 60% in size
# Target sequence (O95398 whole entry, looked up): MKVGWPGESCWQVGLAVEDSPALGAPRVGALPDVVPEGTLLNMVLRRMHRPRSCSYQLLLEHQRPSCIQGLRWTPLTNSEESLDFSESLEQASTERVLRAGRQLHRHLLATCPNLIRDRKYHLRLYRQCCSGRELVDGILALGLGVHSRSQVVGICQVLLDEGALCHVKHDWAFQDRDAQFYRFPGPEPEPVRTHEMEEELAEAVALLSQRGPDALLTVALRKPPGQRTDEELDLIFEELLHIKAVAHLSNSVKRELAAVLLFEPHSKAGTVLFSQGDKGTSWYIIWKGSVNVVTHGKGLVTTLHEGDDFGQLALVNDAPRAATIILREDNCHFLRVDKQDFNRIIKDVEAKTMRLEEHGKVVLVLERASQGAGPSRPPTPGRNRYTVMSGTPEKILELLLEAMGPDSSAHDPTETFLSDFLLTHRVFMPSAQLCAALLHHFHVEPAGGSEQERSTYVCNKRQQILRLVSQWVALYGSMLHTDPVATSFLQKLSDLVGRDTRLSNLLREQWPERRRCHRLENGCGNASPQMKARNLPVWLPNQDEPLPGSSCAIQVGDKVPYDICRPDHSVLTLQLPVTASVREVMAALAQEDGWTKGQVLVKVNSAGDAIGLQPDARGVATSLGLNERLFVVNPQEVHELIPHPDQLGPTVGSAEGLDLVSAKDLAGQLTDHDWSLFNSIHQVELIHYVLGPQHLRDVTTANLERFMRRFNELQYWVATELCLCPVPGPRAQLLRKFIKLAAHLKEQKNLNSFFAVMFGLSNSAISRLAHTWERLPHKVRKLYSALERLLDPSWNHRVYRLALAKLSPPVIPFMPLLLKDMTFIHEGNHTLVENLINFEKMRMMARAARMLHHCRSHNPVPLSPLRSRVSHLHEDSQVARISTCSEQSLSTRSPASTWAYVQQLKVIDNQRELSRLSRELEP
#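 Multi-concentration qHTS readout: loss of Rap1B-bound BODIPY-GDP fluorescence driven by 100 nM EPAC1 with excess GDP (50 uM), monitored kinetically at room temperature; agonist response expressed relative to 6.5 mM cAMP.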
# PKM2 activator – activators of human pyruvate kinase M2; 260,000 compounds, 0.34% hits; purified PKM2, Kinase-Glo ATP luminescence, activation; response scale: 0% is enzyme alone, no compound; Potency, µM (titrated, usually from 57.5 µM), inactives show top-dose activation, hits mostly activators; AID 1631; note: potency is the fitted concentration of half-maximal effect; % is set by controls: 0 for no effect and ±100 for the full control effect; nearly all actives have a fitted effect of over 55% in size
#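 ATP formation by purified human PK-M2, quantified via coupled luciferase luminescence after 1 h at room temperature with 0.1 mM ADP and 0.5 mM PEP final.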
# EPAC2 agonist – activates human EPAC2 exchange factor | Q8WZA2 | 360,000 compounds, 0.079% hits | EPAC2 activation, biochemical qHTS; response scale: 100% = 6.5 mM cAMP response | Potency, µM (doses to about 154 µM), without a hit: at the highest dose activation, usual class: activators; note: potency is the fitted concentration of half-maximal effect; nearly all actives have a fitted effect of over 50% in size
#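 Compounds were added across a concentration range to EPAC2 (100 nM), RAP1B-BODIPY-GDP (250 nM) and GDP (50 uM). After 5 min at room temperature, fluorescence was recorded at 5-min intervals for 30 min.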
# EPAC1 antagonist – blocks human EPAC1 exchange factor | O95398 | EPAC1 GEF assay, Rap1b-BODIPY-GDP exchange fluorescence | Potency, µM (highest dose often 115 µM), for inactives: top-dose activity change, negative = inhibition, actives largely listed as inhibitors | 360,000 compounds, 0.14% hits | AID 720709;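 note: potency is the fitted concentration of half-maximal effect; plate controls were vehicle for no effect and positive control for full effect; nearly all actives have a fitted effect of over 50% in size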
# HeLa viability – counter-screen for pyruvate kinase M2 activators: HeLa cytotoxicity. HeLa viability, CellTiter-Glo ATP luminescence, 24 h. 230 tested, under 10 active. shares compounds with PKM2 activator. AID 1898. activity change, negative = cytotoxicity, % at 57.5 µM; note: % of control where 0% means no effect
# * marks the source's active call; other numbers are inactive results; ? = inconclusive; . = no result given; [ ] = another dose, or the depositor's remark. Unless noted, calls come from the whole dose curve; as a rule, active = well fitted curve in the direction sought with a large enough effect; inconclusive = small, poorly fitted or top-dose-only effect, or another doubt; inactive = no such curve, though single readings can be large; an effect the other way counts as inactive or inconclusive.
SMILES,IL2 activator,EPAC2 antagonist,EPAC1 ag,PKM2 activator,EPAC2 agonist,EPAC1 antagonist,HeLa viability
Cc1cc2[nH]c3c(=O)n(Cc4ccccc4F)ncc3c2s1,.,.,.,.,.,.,-3
O=c1[nH]c(Cn2nnc(-c3ccccc3)n2)nc2scc(-c3ccccc3)c12,-2,-1%,-9%,14µM*,-7%,-21%,-20
COc1cc(NC(=O)CSc2nnc3c(n2)[nH]c2ccc(S(=O)(=O)NC(C)C)cc23)cc(OC)c1OC,-1,-14%,-11%,0.79µM*,-12%,-19%,-18
COc1ccc(NC(=O)c2[nH]c(C)c(C(C)=O)c2C)cc1Cl,1,-9%,-14%,-11%,6%,-16%,.
CCn1c2cc(C)sc2c2cnn(Cc3ccccc3F)c(=O)c21,.,.,.,.,.,.,-22
COc1ccc(S(=O)(=O)NCC2CCCN(C(=O)c3ccccc3)C2)cc1 (configuration not stated),0,2%,12%,2.5µM*,12%,-1%,3
Cc1ccc(CCC(=O)Nc2nccs2)o1,-1,5%,4%,20µM*,9%,-2%,4
Cc1ccc(NS(=O)(=O)c2ccc3c(c2)CCC(=O)N3)cc1C,0,-3%,1%,0.79µM*,6%,-17%,?
Cc1ccc(NS(=O)(=O)c2cn(C)c(=O)n(C)c2=O)cc1C,-3,9%,3%,5%,1%,-6%,.
Cc1ccc(NS(=O)(=O)c2ccc3oc(=O)ccc3c2)cc1Cl,0,-20%,1%,1µM*,13%,-12%,-4
CC(C)NC(=O)c1csc([C@@H]2O[C@H](CO)[C@H](O)[C@H](O)[C@H]2O)n1,1,-1%,9%,.,1%,-2%,.
COC(=O)c1c(C)cc(O)cc1O,0,-2%,-14%,.,4%,-14%,.
CC(C)c1cc2c(s1)c1cnn(Cc3ccccc3F)c(=O)c1n2C,.,.,.,.,.,.,?
N#CC(C#N)=C1c2cc(S(N)(=O)=O)ccc2-c2ccc(S(N)(=O)=O)cc21,1,-5%,-5%,0.71µM*,11%,-24%,0
O=C(COC(=O)c1ccc(NS(=O)(=O)c2cccs2)cc1O)Nc1nc2ccccc2s1,1,0%,16%,-2%,18%,-30%,.
CCOC(=O)c1c(-c2ccccc2)csc1NC(=O)CSc1ccccc1,-3,4%,-2%,-17%,9%,-3%,.
COc1ccc(OCCCC(=O)N2CCN(S(=O)(=O)c3cccc(F)c3)CC2)cc1,0,-16%,0%,.,4%,?,.
COC(=O)c1[nH]c2ccccc2c1NS(=O)(=O)c1ccc(F)c(C)c1,-1,-15%,4%,10µM*,12%,-11%,-10
CCNc1nc(NCC)nc(Oc2ccc(N)cc2)n1,-2,3%,10%,2.5µM*,1%,8%,-2
CCOC(=O)c1c(-c2ccccc2)csc1NC(=O)CSc1nnnn1C,3,-5%,25%,3.5µM*,10%,-17%,?
COc1ccc(S(=O)(=O)Nc2nc3c(s2)CCCC3)cc1,-1,-5%,0%,5µM*,-1%,-14%,-27
CN1C(=O)[C@@](O)(c2cn(C)c3ccccc23)c2ccccc21,0,-5%,11%,.,3%,5%,.
Cn1c(=O)c2c(nc(Oc3ccccc3Cl)n2C)n(C)c1=O,-2,-11%,-14%,.,7%,-18%,.
CCNS(=O)(=O)c1ccc(NC(=O)c2ccc(Cn3cc(Br)cn3)o2)cc1,2,-3%,-1%,5µM*,-5%,-6%,0
Cc1ccc(S(=O)(=O)N2CCN(c3ccc([N+](=O)[O-])c(Sc4nncn4C)c3)CC2)cc1,-1,-3%,-5%,0.2µM*,5%,2%,1
SMILES,IL2 activator,EPAC2 antagonist,EPAC1 ag,PKM2 activator,EPAC2 agonist,EPAC1 antagonist,HeLa viability
COc1ccc(S(=O)(=O)N2CCCN(S(=O)(=O)c3ccc(OC)c(C)c3)CC2)cc1C,-2,-5%,10%,1%,16%,-8%,.
COc1ccc(C(CNC(=O)c2ccc(OCc3csc(C)n3)cc2)N2CCCC2)cc1 (configuration not stated),-1,4%,4%,.,-1%,-12%,.
NC(N)=N/N=C(\N=Nc1ccccc1)c1ccc(Cl)cc1,-1,0%,-6%,.,0%,9%,.
COc1ccc(C(=O)/C=C/C(=O)N(CC(=O)NC2CCCCC2)Cc2ccccc2)c(O)c1,0,-10%,-4%,3.5µM*,-13%,11%,?
CC(=O)c1ccc(S(=O)(=O)Nc2ccc(C(=O)N(C)CC(=O)Nc3cccc(C)c3C)cc2)cc1,1,-1%,-1%,.,1%,-6%,.
CC(=O)N[C@@H](Cc1c[nH]c2ccccc12)C(=O)OCC(=O)Nc1cc(C)on1,1,1%,-1%,.,2%,12%,.
Cn1cccc1/C=C1\SC(=S)N(NC(=O)c2ccccc2Cl)C1=O,-3,41%,-166%,2%,-147%,-13%,.
COc1ccc(S(=O)(=O)N2CCN(S(=O)(=O)c3ccc4c(c3)OCCO4)CC2)cc1,0,11%,-8%,0.22µM*,1%,12%,?
O=S(=O)(c1ccc2c(c1)OCCO2)N1CCN(c2nc3ccccc3s2)CC1,-1,-12%,18%,4µM*,20%,-16%,-9
Cc1cccc(NS(=O)(=O)c2cc3c(cc2C)n(C)c(=O)c(=O)n3C)c1,-4,-6%,8%,0.4µM*,6%,-20%,-25
COc1cccc(NS(=O)(=O)c2ccc3c(c2)CC(=O)N3)c1,0,0%,-15%,.,4%,27%,.
Cc1cscc1NC(=O)/C=C/C(=O)O,-1,4%,-3%,-2%,-2%,14%,.
CCn1c(C)nc2cc(C(=O)N/N=C/c3ccc(O)c(O)c3O)ccc21,5,-11%,12%,3.2µM*,-9%,?,2
Cc1cc2c(s1)c1cnn(Cc3ccc(C(F)(F)F)cc3F)c(=O)c1n2C,.,.,.,.,.,.,18
N/C(=N\OC(=O)COc1ccc2ccccc2c1Br)c1ccncc1,.,.,.,0%,.,.,.
CC(Sc1ncc(C#N)c(N)n1)C(=O)Nc1ccccc1 (configuration not stated),-1,6%,4%,4.5µM*,2%,1%,-1
O=c1/c(=C\c2cccn2-c2ccccc2)sc2nc3ccccc3n12,1,5%,3%,-9%,-3%,6%,.
CN(c1ccccc1)S(=O)(=O)c1cccc(C(=O)NCCc2ccc(O)c(O)c2)c1,-1,-15%,0%,1.4µM*,7%,-23%,-22
Cc1cc2c(s1)c1cnn(Cc3cccc(F)c3F)c(=O)c1n2C,.,.,.,.,.,.,-8
